Data on 17 compounds can be found in the supplement of paper PMC9254222.

The test system of this test is HEK293T (UBE3A T485A transfected, BAR Wnt reporter). The test is described as follows: Renilla luciferase signal (cell health) relative to plate median (fold (linear ratio)); higher = higher Renilla signal. The following applies: 24 h. The method in brief:
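Each value averages four biological replicates in HEK293T cells grown at 4500 cells/well in DMEM with 10% FBS at 37°C and 5% CO2. The cells were transfected with a BAR firefly luciferase Wnt reporter, TK-Renilla and an expression plasmid, then four hours later robotically treated with the chemicals at 0.01–100 uM for 24 h. Dual-Glo luciferase signals were median-centred per plate, with the firefly/Renilla ratio reported as Wnt activity and raw Renilla as cell health.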

Each structure is given as a SMILES string. Whole data set: some 1,100 compounds, median “Renilla luciferase signal (cell health) relative to plate median” near 0.97, cut for the highest 2% near 1.6. Shown is part of a subset that was picked to be rich in the highest values.

For `Cn1c(=O)c2c(ncn2C)n(C)c1=O` [Caffeine], the Renilla luciferase signal runs as follows: (concentration: 0.01 uM) 1.18; (concentration: 0.1 uM) 0.946; (concentration: 1 uM) 0.966; (concentration: 10 uM) 0.989; (concentration: 100 uM) 1.67.

Take `COc1c(Cl)ccc(Cl)c1C(=O)O` [Dicamba]: the Renilla luciferase signal was 1.07 (concentration: 0.01 uM); 1.05 (concentration: 0.1 uM); 1.14 (concentration: 1 uM); 1.04 (concentration: 10 uM); 1.52 (concentration: 100 uM).

In the case of `Cc1cccc(Nc2cc(Cl)nc(SCC(=O)O)n2)c1C` [Pirinixic acid], the Renilla luciferase signal (concentration: 0.1 uM) came out at 0.799, the Renilla luciferase signal (concentration: 1 uM) is 0.871, the Renilla luciferase signal (concentration: 10 uM) was determined as 0.861 and the Renilla luciferase signal (concentration: 100 uM) was found to be 1.71.

`C=CCCCCCCCCC(=O)O` [10-Undecenoic acid]: the Renilla luciferase signal (concentration: 0.1 uM) was 0.947, the Renilla luciferase signal (concentration: 1 uM) turned out to be 0.883, the Renilla luciferase signal (concentration: 10 uM) amounted to 0.917 and the Renilla luciferase signal (concentration: 100 uM) turned out to be 1.16.

In the case of `S=C([S-])NCCNC(=S)[S-].[Mn+2]` [Maneb], the Renilla luciferase signal amounted to 0.874 (concentration: 0.01 uM); 1.01 (concentration: 0.1 uM); 0.995 (concentration: 1 uM); 0.968 (concentration: 10 uM); 0.105 (concentration: 100 uM).

With `O=C(O)c1ccccc1` [Benzoic acid], the Renilla luciferase signal (concentration: 0.1 uM) was 1.21, the Renilla luciferase signal (concentration: 1 uM) was 1.13, the Renilla luciferase signal (concentration: 10 uM) worked out at 1.35 and the Renilla luciferase signal (concentration: 100 uM) came out at 1.77.

As for `COc1cc(S(=O)(=O)[O-])c(C)cc1/N=N/c1c(O)ccc2cc(S(=O)(=O)[O-])ccc12.[Na+].[Na+]`, the Renilla luciferase signal came to 0.934 (concentration: 0.1 uM), 0.936 (concentration: 1 uM), 0.887 (concentration: 10 uM) and 0.502 (concentration: 100 uM).

`CCCCCC(=O)O` [Hexanoic acid]: the Renilla luciferase signal turned out to be 1.26 (concentration: 0.1 uM), 1.16 (concentration: 1 uM), 1.24 (concentration: 10 uM) and 1.41 (concentration: 100 uM).

As for `Cc1ccc(C)c(O)c1C` [2,3,6-Trimethylphenol], the Renilla luciferase signal reads like this: (concentration: 0.1 uM) 0.934; (concentration: 1 uM) 0.808; (concentration: 10 uM) 0.965; (concentration: 100 uM) 1.14.

For `C=CCOC(Cn1ccnc1)c1ccc(Cl)cc1Cl` (centres undefined) [Imazalil], the Renilla luciferase signal is, setting by setting: (concentration: 0.01 uM) 0.797; (concentration: 0.1 uM) 0.885; (concentration: 1 uM) 0.939; (concentration: 10 uM) 0.777; (concentration: 100 uM) 0.0667.

Regarding `C#CCOC(=O)[C@@H](C)Oc1ccc(Oc2ncc(Cl)cc2F)cc1` [Clodinafop-propargyl], the Renilla luciferase signal (concentration: 0.01 uM) is 0.926; the Renilla luciferase signal (concentration: 0.1 uM) was 1.11; the Renilla luciferase signal (concentration: 1 uM) was 1.04; the Renilla luciferase signal (concentration: 10 uM) was determined as 1.01; the Renilla luciferase signal (concentration: 100 uM) came to 0.269.

`CCNc1cccc(C)c1` [N-Ethyl-3-methylaniline]: the Renilla luciferase signal is, setting by setting: (concentration: 0.1 uM) 1.02; (concentration: 1 uM) 0.916; (concentration: 10 uM) 0.98; (concentration: 100 uM) 0.872.

As to `CC[C@H]1OC(=O)[C@H](C)[C@@H](O[C@H]2C[C@@](C)(OC)[C@@H](O)[C@H](C)O2)[C@H](C)[C@@H](O[C@@H]2O[C@H](C)C[C@H](N(C)C)[C@H]2O)[C@](C)(O)C[C@@H](C)C(=O)[C@H](C)[C@@H](O)[C@]1(C)O` [Erythromycin], the Renilla luciferase signal by setting is: (concentration: 0.1 uM) 0.894; (concentration: 1 uM) 1.14; (concentration: 10 uM) 2.38; (concentration: 100 uM) 5.97.

In the case of `COCCO` [2-Methoxyethanol], the Renilla luciferase signal by setting is: (concentration: 0.01 uM) 1.12; (concentration: 0.1 uM) 1.02; (concentration: 1 uM) 0.98; (concentration: 10 uM) 0.983; (concentration: 100 uM) 1.53.

With `CC[C@H]1CC[C@H](NCc2cc3c(cc2OC)[C@H]2C[C@H]2C(=O)N3C)[C@H](c2ccccc2)N1`, the Renilla luciferase signal (concentration: 0.1 uM) came to 0.925, the Renilla luciferase signal (concentration: 1 uM) came to 0.69, the Renilla luciferase signal (concentration: 10 uM) amounted to 0.042 and the Renilla luciferase signal (concentration: 100 uM) is 0.0275.

As to `O=C1CN(N=Cc2ccc([N+](=O)[O-])o2)C(=O)N1` [Nitrofurantoin], the Renilla luciferase signal reads like this: (concentration: 0.1 uM) 0.891; (concentration: 1 uM) 1.01; (concentration: 10 uM) 1.69; (concentration: 100 uM) 0.345.

For the compound `CCCCCCCCC(=O)O` [Nonanoic acid], the Renilla luciferase signal turned out to be 0.743 (concentration: 0.1 uM), 0.854 (concentration: 1 uM), 0.901 (concentration: 10 uM) and 0.975 (concentration: 100 uM).
